MCL1-BIM inh – inhibitors of MCL1 binding to BIM-BH3, primary screen, biochemical, fluorescence polarization; Induced myeloid leukemia cell differentiation protein Mcl-1 (Homo sapiens), Q07820; GST-MCL1 / FITC-Bim-BH3 fluorescence polarization; inhibition, % at 10.9 µM; 0.68% of 320,000 active; AID 2057, 2009;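 active = inhibition above the mean inhibition of all tested compounds plus 3 SD, set per campaign, cut at about 40% in these data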;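 also: 0% = DMSO wells and 100% = unlabeled Bim-BH3 peptide control; higher means more loss of mP so more displacement of Bim peptide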
Target sequence (Q07820 whole entry, looked up): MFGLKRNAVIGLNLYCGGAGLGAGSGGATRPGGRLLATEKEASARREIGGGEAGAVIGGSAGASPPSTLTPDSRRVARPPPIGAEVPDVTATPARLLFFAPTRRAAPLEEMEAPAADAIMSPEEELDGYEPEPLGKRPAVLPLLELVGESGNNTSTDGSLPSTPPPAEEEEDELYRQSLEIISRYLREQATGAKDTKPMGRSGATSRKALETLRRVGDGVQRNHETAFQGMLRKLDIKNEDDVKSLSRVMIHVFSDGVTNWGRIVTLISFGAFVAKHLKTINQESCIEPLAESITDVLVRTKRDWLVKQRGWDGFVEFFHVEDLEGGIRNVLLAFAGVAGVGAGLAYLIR
Mcl1-Bid inh – Mcl-1/Bid binding inhibitors, primary screen, biochemical, TR-FRET, 1536-well; TR-FRET Mcl-1/Bid-Dy647 peptide binding; inhibition, % at 21.7 µM; 0.97% of 220,000 active; AID 1021, 2008;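 active = compounds that cut the binding signal by more than half at the single screening dose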;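 also: His-tagged Mcl-1 with europium anti-His antibody binding Bid BH3 peptide; 0% = Mcl-1 plus peptide wells and 100% = peptide-only wells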
Mcl1 Noxa PPI – Mcl-1/Noxa binding inhibitors, primary screen, biochemical, TR-FRET, 1536-well; AID 1022, 2008; 1.5% of 220,000 active; inhibition, % at 21.7 µM; Induced myeloid leukemia cell differentiation protein Mcl-1 (Homo sapiens), Q07820; TR-FRET Mcl-1/Noxa peptide binding, 2 h;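 active = compounds that cut the protein-peptide binding signal by more than 50% relative to plate controls in a single-dose test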;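 also: His-tagged Mcl-1 with rhodamine Noxa BH3 peptide and terbium anti-His antibody; 0% = Mcl-1 plus Noxa peptide wells and 100% = peptide-only wells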
L929 necroptosis – inhibitors of zVAD-triggered necroptosis, primary screen, L929 cells; viability rescue, % at 10 µM; L929 zVAD necroptosis rescue, ATP luminescence, 24 h; with zVAD 60 µM; AID 1377, 2008; 0.38% of 220,000 active;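 active = activation, scaled between plate controls, above about 75%, limit read from the data; inactive = activation under that limit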;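 also: 0% = zVAD with DMSO and 100% = DMSO alone without zVAD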
Bim-Mcl-1 – inhibitors of Bim peptide binding to Mcl-1, primary screen, biochemical, bead-based flow cytometry, multiplex. Bim peptide-Mcl-1 binding. inhibition, % at 10 µM. Induced myeloid leukemia cell differentiation protein Mcl-1 (Homo sapiens), Q07820. 0.1% of 190,000 active; in the data active = inhibition above about 40%;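 also: 0% = no compound tracer wells and 100% = peptide blocker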
TNF death inh – inhibitors of TNF-alpha triggered necroptosis, primary screen, cell-based, Jurkat FADD-/-, single concentration. Jurkat FADD-/- TNF necroptosis rescue, ATP luminescence, 24 h; 0 = TNF only, 100 = no-TNF cells. activation (protection from cell death), % at 10 µM. 0.068% of 220,000 active;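 active = activation, meaning protection from cell death, of at least 50% relative to plate controls; inactive = activation below 50%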;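 also: necroptosis triggered by 40 ng/mL TNF-alpha added together with compound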
* marks the source's active call; other numbers are inactive results; nt = not tested or not shown. Shown are actives, neighbours in structure and some others; about 2.4% of the full set was active somewhere.

SMILES	MCL1-BIM inh	Mcl1-Bid inh	Mcl1 Noxa PPI	L929 necroptosis	Bim-Mcl-1	TNF death inh
CC(C)(O)C1Cc2cc(/C=C/C(=O)O)c(O)cc2O1 (stereo not drawn)	nt	-25	61*	5	-6	1
Cc1cnc(=O)[nH]c1SCc1ccccc1F	-7	nt	nt	nt	nt	nt
C=CCOc1ccc(/C=C2\SC(=S)N(C(C(=O)O)c3ccccc3)C2=O)cc1 (stereo not drawn)	nt	25	72*	0	nt	1
O=C(Nc1ccc(N2CCCC2)cc1)c1cccc(F)c1	4	-35	67*	2	-1	-8
O=C1CC(N2CCN(S(=O)(=O)c3ccccc3)CC2)C(=O)N1c1ccccc1 (stereo not drawn)	-5	-8	92*	1	nt	8
CCn1nc(C)c(NC(=O)/C=C/c2ccc(OC)c(COc3ccc(Cl)cc3Br)c2)c1C	5	64*	-3	1	-1	-2
CCOc1ccc(C(=O)Nc2cc(NC(=O)c3ccc(OCC)c(Cl)c3)cc(C(=O)O)c2)cc1Cl	nt	5	84*	0	-2	0
CCOc1ccc(C2C=C(c3ccc(F)cc3)Nc3ncnn32)cc1 (stereo not drawn)	45*	-61	-11	-1	0	-1
CCc1ccccc1-n1nnc(-c2ccccc2)n1	-3	nt	nt	nt	nt	nt
COc1cc(/C=C(\C#N)c2nc3ccc(C)cc3[nH]2)cc([N+](=O)[O-])c1O	nt	-47	81*	1	11	3
COc1cc(S(=O)(=O)NCc2ccc(F)cc2)ccc1-n1cnnn1	7	nt	nt	nt	nt	nt
O=c1cc(CSc2nnc(-c3cccs3)n2Cc2ccccc2)nc2sc3ccccc3n12	21	-97	59*	-1	-1	-8
COc1ccccc1C(=O)NC(C(=O)NCCc1nc2ccccc2[nH]1)=C(C)C	0	nt	nt	nt	nt	nt
O=C(Nc1ccc2oc(=O)ccc2c1)c1ccc(-c2cccc(Cl)c2)o1	-11	66*	21	3	nt	3
COc1c(S(=O)(=O)N2CCN(C(=O)c3ccco3)CC2)ccc(Cl)c1Cl	11	nt	nt	nt	nt	nt
CCCc1nc2ccccc2c(NC(=O)CN(CC)CC)c1CC	-2	62*	26	1	-5	1
C=CCCC(=O)N(C)CCO	7	nt	nt	nt	nt	nt
O=C(NCC(=O)N(c1cccc(F)c1)C(C(=O)NC1CCCC1)c1cccnc1)c1ccco1 (stereo not drawn)	5	nt	nt	nt	nt	nt
CC(C)CC(NC(=O)C1CCC(=O)N1C(=O)OCc1ccccc1)C(=O)NC(Cc1ccccc1)C(N)=O (stereo not drawn)	5	nt	nt	nt	nt	nt
O=C(NCc1ccco1)c1ccc2nc3sc4c(c3c(=O)n2c1)CCCC4	9	2	68*	0	8	-4
COc1ccccc1C1=NOC(C(=O)N2CCN(C(=O)c3ccco3)CC2)C1 (stereo not drawn)	5	nt	nt	nt	nt	nt
O=C(NC1CC1)c1cc(Cl)ccc1[N+](=O)[O-]	6	-121	71*	0	-2	-1
Cc1nc(N2CCN(C(=O)c3ccco3)CC2)c(C#N)c2c1CCCC2	-3	nt	nt	nt	nt	nt
C/C(=N\NC(=O)c1cccc(N/N=C(\C)c2cc(O)ccc2O)c1)c1cc(O)ccc1O	23	-6	100*	70	5	-11
Cc1nn(-c2ccccc2[N+](=O)[O-])c(=O)c2ccccc12	2	2	2	-1	0	-2
SMILES	MCL1-BIM inh	Mcl1-Bid inh	Mcl1 Noxa PPI	L929 necroptosis	Bim-Mcl-1	TNF death inh
CCOc1ccc(S(=O)(=O)N2CCOCC2)cc1NC(=O)CSC(=S)N1CCCC1	2	nt	nt	nt	nt	nt
O=C(NC1CCCCCCC1)c1ccc2c(c1)OCO2	6	-19	-10	0	1	-1
O=C(O)CCCNc1cc(N2CCC3(CC2)OCCO3)c2noc3c2c1C(=O)c1ccccc1-3	90*	-16	89*	19	24	-7
COc1ccccc1-c1nnc(SC/C(O)=C(\C#N)c2nc3ccccc3[nH]2)n1C1CCCCC1	-3	-44	-47	nt	-6	0
C=CSc1sc(Cl)c(N(CC)CC)c1[N+](=O)[O-]	26	-55	52*	1	-1	-1
CN(C)c1ccc(NC(=O)Nc2ccc3snnc3c2)cc1	14	-67	93*	-1	5	-2
C=CCNC(=O)[C@H]1N2C(=O)c3ccccc3C2SC1(C)C (stereo partly drawn)	6	nt	nt	nt	nt	nt
CCN(Cc1ccccc1)S(=O)(=O)c1cn(C)cn1	-2	nt	nt	nt	nt	nt
CC1(OC(=O)c2cccs2)C(=O)C=C2C=C(c3ccsc3)OC=C2C1=O (stereo not drawn)	27	nt	nt	nt	nt	nt
COc1ccc2c(c1O)Cc1ccccc1C2=O	21	2	52*	1	0	0
COc1ccc2nc(C)cc(SCC(=O)NNC(=O)COc3cccc4ccccc34)c2c1	-12	52*	1	2	-1	4
O=C(COC(=O)c1ccco1)Nc1nc2c(F)c(F)c(F)cc2s1	6	nt	nt	nt	nt	nt
O=C(CS(=O)c1ccc(Br)cc1)N1CCOCC1 (stereo not drawn)	-1	nt	nt	nt	nt	nt
O=C(c1ccco1)N1CCN(C(c2ccc(F)cc2)c2nnnn2Cc2cccs2)CC1 (stereo not drawn)	3	62*	25	0	-3	-4
Cc1cc(C(=O)CSc2nnc(C3CC3)n2C2CC2)c(C)n1C(C)C	5	nt	nt	nt	nt	nt
O=C(CSCc1ccc([N+](=O)[O-])cc1)NC1CC2CCC1C2 (stereo not drawn)	5	-44	-2	5	0	63*
CCCCc1nc2ccccc2c(NC(=O)CN(CC)CC)c1CCC	6	51*	20	0	-45	0
COc1ccc(S(=O)(=O)N2CC(C)OC(C)C2)cc1C(=O)N1CCCCC1 (stereo not drawn)	-9	nt	nt	nt	nt	nt
COC(=O)C1=C(C)OC(N)=C(C#N)C1c1ccco1 (stereo not drawn)	9	-21	-1	1	-1	-4
Cn1cc(CN2CCCC(CO)(Cc3cccc(Cl)c3)C2)cn1 (stereo not drawn)	0	-33	68*	-1	-3	2
CCOc1ccc(C(=O)Nc2nnc(NC(=S)Nc3ccccc3)s2)cc1	3	-31	27	0	64*	4
O=c1oc(-c2ccccc2)nc2sc3c(c12)CCC3	29	-25	60*	nt	0	-1
CN1C(=O)/C(=C/c2cc(N=Nc3ccccc3)ccc2O)SC1=S	7	7	54*	1	-4	-7

Assay outcomes from PubChem.
